From PubChem BioAssay
Unmarked numbers belong to inactive results. How the calls were made is not given here.

Molecular target: Pantothenate synthetase (Mycobacterium tuberculosis (strain ATCC 25618 / H37Rv)) (UniProt P9WIL5)
Assay: Recombinant Mtb pantothenate synthetase (PanC) inhibitors, coupled enzyme, confirmatory (AID 375);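 further: 0% = full reaction with vehicle and 100% = no enzyme background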
Conditions: coupled enzyme assay; at 10 µM, active compounds read high

Sequence of Pantothenate synthetase (Mycobacterium tuberculosis (strain ATCC 25618 / H37Rv)) (P9WIL5 whole entry, looked up): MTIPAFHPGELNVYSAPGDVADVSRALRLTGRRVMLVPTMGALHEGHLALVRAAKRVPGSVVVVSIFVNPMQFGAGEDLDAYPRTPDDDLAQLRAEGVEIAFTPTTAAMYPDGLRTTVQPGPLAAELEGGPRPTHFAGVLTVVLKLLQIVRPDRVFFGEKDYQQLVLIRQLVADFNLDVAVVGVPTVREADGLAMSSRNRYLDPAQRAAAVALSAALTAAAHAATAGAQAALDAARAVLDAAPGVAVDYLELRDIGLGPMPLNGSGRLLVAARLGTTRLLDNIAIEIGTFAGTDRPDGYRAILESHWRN

| SMILES | inhibition [%] |
| --- | --- |
| CC(=O)N1CCN=C1SCc1c(F)cccc1Cl | 2 |
| COc1ccc(CNC(=O)CCc2nc(-c3ccccc3F)no2)c(OC)c1 | 0 |
| CC(C)(C)c1ccccc1NC(=O)c1cccnc1 | 10 |
| CCn1c(SCC(=O)C(C)(C)C)nnc1-c1cnccn1 | 0 |
| S=c1[nH]nc(Cc2ccccc2)n1Cc1ccco1 | 0 |
| COCCOC(=O)C1=C(C)NC(C)=C(C(=O)OC(C)C)C1c1cccc([N+](=O)[O-])c1 (configuration not stated) | 0 |
| Cc1ccc(Cn2c(SCC(C)C)nc3c2c(=O)n(C)c(=O)n3C)cc1 | 3 |
| COCC(=O)n1nc(NCc2ccc(OC)cc2)nc1NCc1ccc(OC)cc1 | 0 |
| CC(=O)CC(=O)Nc1ccccc1NC(C)=O | 3 |
| N#CC(C(=O)c1ccco1)c1ccccn1 (configuration not stated) | 3 |
| CCOc1cc(S(=O)(=O)NCc2ccccn2)c(C)cc1C | 0 |
| CN(C)c1ccc(NC(=O)c2cc3c(=O)n4ccccc4nc3n2C)cc1 | 7 |
| COc1ccccc1NS(=O)(=O)c1ccc(NC(=O)c2nc3ncccn3n2)cc1 | 0 |
| CCOC(=O)C1CCN(c2c(N(C)Cc3ccco3)c(=O)c2=O)CC1 | 0 |
| COc1ccc(-c2nnc(SCC(=O)Nc3cc(C)on3)n2C)cc1OC | 5 |
| Cc1nnc(NCc2n[nH]c(=O)c3ccccc23)c2ccccc12 | 13 |
| Cc1c(C(=O)OC2CCC(C)CC2)[nH]c2c1C(=O)CCC2 (configuration not stated) | 2 |
| C=Cn1nc(C)c2ccccc2c1=O | 0 |
| COC(=O)C1=C(C)NC2=C(C(=O)CCC2)C1c1coc2ccccc2c1=O (configuration not stated) | 6 |
| COc1ccccc1CNC(=O)Nc1cccs1 | 0 |
| Cn1c(N2CCC(C(N)=O)CC2)nc2c1c(=O)n(Cc1ccc(Br)cc1)c(=O)n2C | 0 |
| O=c1oc2ccccc2cc1NCc1ccccc1O | 0 |
